Source: PubChem BioAssay (NCATS)
Inconclusive results are not listed. Where a call stands in place of a potency, no number is given. Active and inactive are the calls of the source. Unless noted, calls follow the shape of the dose curve; as a rule, active = well fitted cell-killing curve with a large enough effect; inconclusive = small, poorly fitted or top-dose-only effect; inactive = flat fitted curve, though single readings scatter.

Key:
[1] = Cell Viability - LYMP2-025 (AID 976); also: series mostly up to about 92 µM
Procedure, shortened: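 Acute cytotoxicity is scored as a concentration-dependent fall in intracellular ATP, measured by luciferase luminescence, in human lymphoblastoid LYMP2-025 cells exposed to compound for 24 hours at 37 C. AC50 values come from standard Hill fits.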

[2] = Cell Viability - LYMP2-006 (AID 978); also: series mostly up to about 92 µM; nearly all actives have a fitted effect of over 60% in size
Procedure, shortened: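 In this cytotoxicity screen, the human lymphoblastoid line grew in complete medium with test compounds for 24 hr at 37 C. Cellular ATP served as the viability signal.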

[3] = Cell Viability - LYMP2-007 (AID 979);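 also: cells exposed to compound for 24 h before reading; nearly all actives have a fitted effect of over 60% in size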
Procedure, shortened: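 Cells are seeded at 2500 per well and rested 5 hr. Compounds are then added over a concentration series for 24 hr at 37 C. CellTiter-Glo is added for 30 min at room temperature before luminescence reading.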

[4] = Cell Viability - LYMP2-008 (AID 980); also: nearly all actives have a fitted effect of over 60% in size
Procedure, shortened: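 Cells seeded at 2500/well and rested 5 hr at 37 C; compounds added over a concentration range and incubated 24 hr at 37 C; CellTiter-Glo added, 30 min at room temperature; luminescence read and AC50 fitted with Hill model.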

[5] = Cell Viability - LYMP2-010 (AID 981); also: nearly all actives have a fitted effect of over 55% in size
Procedure, shortened: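 Steps: seed 2500 LYMP2-010 cells per well; incubate 5 hr at 37 C; add compound; incubate 24 hr at 37 C; add CellTiter-Glo, wait 30 min at room temperature; read luminescence. Concentration-response fitted to Hill equation for AC50.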

[6] = Cell Viability - LYMP2-012 (AID 982);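 also: cellular ATP by luciferase luminescence where a drop means cytotoxicity; cells exposed to compound for one day before reading; nearly all actives have a fitted effect of over 55% in size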
[7] = Cell Viability - LYMP2-014 (AID 983); also: series mostly up to about 92 µM; nearly all actives have a fitted effect of over 50% in size
Procedure, shortened: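 Cells are plated at 2500/well and left 5 hr at 37 C. Compounds are added across a concentration range and incubated 24 hr at 37 C in complete medium. CellTiter-Glo is added, and luminescence is read after 30 min at room temperature.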

[8] = Cell Viability - LYMP2-016 (AID 984); also: nearly all actives have a fitted effect of over 55% in size
Procedure, shortened: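 Concentration-dependent ATP depletion measured in LYMP2-016 lymphoblastoid cells, 24 h, 37 C; luciferase-based luminescent detection; Hill-equation AC50.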

[9] = Cell Viability - LYMP2-018 (AID 985);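 also: compound exposure lasted 24 hr at 37 °C; nearly all actives have a fitted effect of over 50% in size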
Procedure, shortened: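 Seed 2500 lymphoblastoid cells per well, incubate 5 hr at 37 C, add compound and incubate 24 hr at 37 C, add CellTiter-Glo, wait 30 min at room temperature, then read luminescence.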

[10] = Cell Viability - LYMP2-020 (AID 986); also: series mostly up to about 92 µM; nearly all actives have a fitted effect of over 55% in size
Procedure, shortened: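 Seed 2500 cells per well and incubate 5 hr at 37 C. Add compounds at a concentration series and incubate 24 hr at 37 C. Add CellTiter-Glo, wait 30 min at RT, read luminescence, and fit a Hill curve for AC50.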

[11] = Cell Viability - LYMP2-022 (AID 987); also: nearly all actives have a fitted effect of over 55% in size
Procedure, shortened: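 Cells were seeded at 2500 per well, rested 5 hr at 37 C, and treated with titrated compounds for 24 hr at 37 C. Cellular ATP was then quantified by luciferase luminescence, and AC50 values were derived from Hill-modelled concentration-response curves.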

[12] = Cell Viability - LYMP2-024 (AID 988); also: nearly all actives have a fitted effect of over 60% in size
Procedure, shortened: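 qHTS cytotoxicity, human lymphoblastoid line, complete medium; 24 h cpd treatment, 37 C; CellTiter-Glo ATP luminescence readout; tetraoctylammonium bromide positive control; AC50 via Hill fit.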

[13] = Cell Viability - LYMP2-026 (AID 989); also: nearly all actives have a fitted effect of over 50% in size
Procedure, shortened: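 Cells are seeded at 2500 per well and held 5 hr at 37 C. Compounds are added in concentration series for 24 hr, then CellTiter-Glo reagent is applied and luminescence read.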

[14] = Cell Viability - LYMP1-002 - Assay at 24 hr (AID 993)
Procedure, shortened: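 Acute toxicity is measured as concentration-dependent loss of cellular ATP in a human lymphoblastoid line (Coriell LYMP1-002) after 24 h treatment in complete medium. ATP is quantified by luciferase luminescence and AC50 derived by Hill modelling.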

[15] = Cell Viability - LYMP1-002 - Assay at 40 hr (AID 994); also: nearly all actives have a fitted effect of over 60% in size
Procedure, shortened: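 Cells are plated at 2500 per well and rested 5 hr at 37 C. Compounds are added and incubated 40 hr at 37 C. CellTiter-Glo reagent is added for 30 min at room temperature before luminescence is read.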

[16] = qHTS Assay for Identification of Small Molecule Inducers of Hypoxia Response (AID 2120; active = well fitted curve in the direction sought with a large enough effect in the signal ratio, with a control signal flat, not every such curve was filed as active; the % refers to the signal ratio)
Procedure, shortened: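 Cell-based qHTS for reporter induction: hypoxia response element controlled beta-lactamase in ME-180 cells. Compounds incubated 17 h at 37 degrees C; activity from blue/green (460/530 nm) ratio, inducers ranked by AC50.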

[17] = biological target: Estrogen receptor (Homo sapiens) (UniProt P03372); test: qHTS assay for small molecule antagonists of estrogen receptor alpha signaling (AID 588513; active = well fitted curve in the direction sought with a large enough effect in the signal ratio, with a control signal flat, not every such curve was filed as active; the % refers to the signal ratio)
Sequence of Estrogen receptor (Homo sapiens) (P03372 whole entry, looked up): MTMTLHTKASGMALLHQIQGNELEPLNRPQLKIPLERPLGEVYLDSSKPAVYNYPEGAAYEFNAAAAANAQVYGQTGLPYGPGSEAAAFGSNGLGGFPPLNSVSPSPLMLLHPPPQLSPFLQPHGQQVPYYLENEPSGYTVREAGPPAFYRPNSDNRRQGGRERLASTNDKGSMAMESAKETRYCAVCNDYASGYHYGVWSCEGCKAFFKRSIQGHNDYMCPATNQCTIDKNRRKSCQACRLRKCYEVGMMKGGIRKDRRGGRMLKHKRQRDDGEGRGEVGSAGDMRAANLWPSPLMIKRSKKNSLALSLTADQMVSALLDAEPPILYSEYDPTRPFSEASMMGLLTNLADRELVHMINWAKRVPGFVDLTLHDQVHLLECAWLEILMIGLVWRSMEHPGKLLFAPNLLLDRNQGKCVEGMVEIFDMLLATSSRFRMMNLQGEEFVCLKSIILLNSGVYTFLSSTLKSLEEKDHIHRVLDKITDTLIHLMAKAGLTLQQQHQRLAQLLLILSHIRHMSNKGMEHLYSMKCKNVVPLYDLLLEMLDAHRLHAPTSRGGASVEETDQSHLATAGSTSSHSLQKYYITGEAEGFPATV
Procedure, shortened: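 Antagonist-mode qHTS in ER-alpha-UAS-bla HEK 293 cells: compound titration, 0.5nM estradiol for 18 h, CCF4 fluorescence, Hill-derived IC50.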

[18] = biological target: Estrogen receptor (Homo sapiens) (UniProt P03372); test: qHTS assay for small molecule agonists of estrogen receptor alpha signaling (AID 588514; calls by dose curve; also: nearly all actives have a fitted effect of over 70% in size; also: potency is read from the fitted curve at half-maximal effect)
Procedure, shortened: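 Efficacy is expressed against 20 nM 17-beta-estradiol (100%) and DMSO basal (0%); EC50 from Hill equation. Assay: beta-lactamase reporter in ER-alpha-UAS-bla HEK 293 cells, 18 h compound incubation, CCF4 detection.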

[19] = Cell Viability - LYMP2-002 (AID 977);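 also: series mostly up to about 92 µM; compound exposure lasted 24 h at 37 °C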
Procedure, shortened: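 In this qHTS viability screen, 2500 human lymphoblastoid cells per well receive compound for 24 hr at 37 C, and luciferase-based ATP luminescence gives the viability signal. Tetraoctylammonium bromide serves as positive control.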

CNC(=O)c1ccccc1
Potency [1]: inactive | Potency [2]: inactive | Potency [3]: inactive | Potency [4]: inactive | Potency [5]: inactive | Potency [6]: inactive | Potency [7]: inactive | Potency [8]: inactive | Potency [9]: inactive | Potency [10]: inactive | Potency [11]: inactive | Potency [12]: inactive | outcome [13]: inactive | Potency [14]: inactive | Potency [15]: inactive | outcome [16]: inactive | outcome [17]: inactive | Potency [18]: inactive

Oc1cccc(Nc2ccccc2)c1
Potency [1]: inactive | Potency [19]: inactive | Potency [2]: inactive | Potency [3]: inactive | Potency [4]: inactive | Potency [6]: inactive | Potency [7]: inactive | Potency [8]: inactive | Potency [9]: inactive | Potency [10]: inactive | Potency [11]: inactive | Potency [12]: inactive | outcome [13]: inactive | Potency [14]: inactive | Potency [15]: inactive | outcome [16]: inactive | outcome [17]: inactive | Potency [18]: 25.1 µM (active)

Nc1cccc(C(F)(F)F)c1
Potency [1]: inactive | Potency [2]: inactive | Potency [3]: inactive | Potency [4]: inactive | Potency [5]: inactive | Potency [6]: inactive | Potency [7]: inactive | Potency [8]: inactive | Potency [9]: inactive | Potency [10]: inactive | Potency [11]: inactive | Potency [12]: inactive | outcome [13]: inactive | Potency [14]: inactive | Potency [15]: inactive | outcome [16]: inactive | outcome [17]: inactive | Potency [18]: inactive

CCCCN(CCO)CCCC
Potency [1]: inactive | Potency [2]: inactive | Potency [3]: inactive | Potency [4]: inactive | Potency [5]: inactive | Potency [6]: inactive | Potency [7]: inactive | Potency [8]: inactive | Potency [9]: inactive | Potency [10]: inactive | Potency [11]: inactive | Potency [12]: inactive | outcome [13]: inactive | Potency [14]: inactive | Potency [15]: inactive | outcome [16]: inactive | outcome [17]: inactive | Potency [18]: inactive

CC(N)CN (stereo not given)
Potency [1]: inactive | Potency [19]: inactive | Potency [2]: inactive | Potency [3]: inactive | Potency [4]: inactive | Potency [5]: inactive | Potency [6]: inactive | Potency [7]: inactive | Potency [8]: inactive | Potency [10]: inactive | Potency [11]: inactive | Potency [12]: inactive | outcome [13]: inactive | Potency [14]: inactive | Potency [15]: inactive | outcome [16]: inactive | outcome [17]: inactive | Potency [18]: inactive

ClC/C=C/CCl
Potency [1]: inactive | Potency [19]: inactive | Potency [2]: inactive | Potency [3]: inactive | Potency [4]: inactive | Potency [5]: inactive | Potency [7]: inactive | Potency [9]: inactive | Potency [11]: inactive | outcome [13]: inactive | Potency [14]: inactive | Potency [15]: inactive | outcome [16]: inactive | outcome [17]: inactive | Potency [18]: inactive

O=C1C=CCCC1
Potency [1]: inactive | Potency [19]: inactive | Potency [2]: inactive | Potency [3]: inactive | Potency [6]: inactive | Potency [8]: inactive | Potency [10]: inactive | Potency [11]: inactive | Potency [12]: inactive | Potency [14]: inactive | Potency [15]: inactive | outcome [16]: inactive | outcome [17]: inactive | Potency [18]: inactive

Nc1cc([N+](=O)[O-])ccc1C(=O)O
Potency [1]: inactive | Potency [19]: inactive | Potency [2]: inactive | Potency [3]: inactive | Potency [4]: inactive | Potency [5]: inactive | Potency [7]: inactive | Potency [8]: inactive | Potency [9]: inactive | Potency [10]: inactive | Potency [11]: inactive | Potency [12]: inactive | outcome [13]: inactive | Potency [14]: inactive | Potency [15]: inactive | outcome [16]: inactive | outcome [17]: inactive | Potency [18]: inactive

CC(C)(c1cc(Br)c(OCC(Br)CBr)c(Br)c1)c1cc(Br)c(OCC(Br)CBr)c(Br)c1 (stereo not given)
Potency [1]: inactive | Potency [19]: inactive | Potency [2]: inactive | Potency [4]: inactive | Potency [5]: inactive | Potency [6]: inactive | Potency [7]: inactive | Potency [8]: inactive | Potency [9]: inactive | Potency [10]: inactive | Potency [11]: inactive | Potency [12]: inactive | outcome [13]: inactive | Potency [14]: inactive | Potency [15]: inactive | outcome [16]: inactive | outcome [17]: inactive | Potency [18]: inactive
